# Results published in the supplement of paper PMC6555819.
# Tests used:
# Experiment in all cases: PBM binding z-score (relative to random genomic background probes); higher = stronger binding; sequences stand for … in GC…GCGATTGACAGCGTAGAATGAAGG
# [1] = tested on: FXR:RXRa (NR concentration 270 nM, RXRa partner concentration 90 nM)
# Outline: (§1)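 Random background probes are the reference for binding z-scores. These scores derive from regression-normalized fluorescence on custom Agilent 4×180K protein-binding microarrays incubated 1 h with ligand-free nuclear receptor dimers. Binding was detected with antibodies against each partner (one per run).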
# [2] = tested on: LXRa:RXRa (NR concentration 270 nM, RXRa partner concentration 90 nM)
# Outline: as §1
# [3] = tested on: LXRa homodimer (NR concentration 270 nM)
# Outline: as §1
# [4] = tested on: LXRb:RXRa (NR concentration 270 nM, RXRa partner concentration 90 nM)
# Outline: as §1
# [5] = tested on: LXRb homodimer (NR concentration 270 nM)
# Outline: as §1
# [6] = tested on: PPARa:RXRa (NR concentration 270 nM, RXRa partner concentration 90 nM)
# Outline: as §1
# [7] = tested on: PPARg:RXRa (NR concentration 180 nM, RXRa partner concentration 90 nM)
# Outline: as §1
# [8] = tested on: PPARg:RXRa 270nM:90nM, anti-RXR (NR concentration 270 nM, RXRa partner concentration 90 nM)
# Outline: as §1
# [9] = tested on: PPARg:RXRa 30nM:10nM, anti-RXR (NR concentration 30 nM, RXRa partner concentration 10 nM)
# Outline: as §1
# [10] = tested on: PPARg:RXRa 90nM:30nM, anti-RXR (NR concentration 90 nM, RXRa partner concentration 30 nM)
# Outline: as §1
sequence,measurement,setting,value
TCTCAGAGGACACGAAAGGTCAGAGCTCGACATC,PBM binding z-score,[1],3.13
same,PBM binding z-score,[2],4.15
same,PBM binding z-score,[3],3.56
same,PBM binding z-score,[4],3.12
same,PBM binding z-score,[5],0.409
same,PBM binding z-score,[6],3.52
same,PBM binding z-score,[7],1.66
same,PBM binding z-score,[8],3.01
same,PBM binding z-score,[9],3.08
same,PBM binding z-score,[10],2.85
CCTACTGGCCCAAAAAGGTCATTGATGCCGATAA,PBM binding z-score,[1],3.63
same,PBM binding z-score,[2],4.47
same,PBM binding z-score,[3],3.88
same,PBM binding z-score,[4],4.4
same,PBM binding z-score,[5],1.04
same,PBM binding z-score,[6],4.74
same,PBM binding z-score,[7],1.35
same,PBM binding z-score,[8],2.89
same,PBM binding z-score,[9],0.585
same,PBM binding z-score,[10],1.93
GCTAGTTGGTAAGTAAAAGGTCACACACCGGTCG,PBM binding z-score,[1],2.63
same,PBM binding z-score,[2],4.22
same,PBM binding z-score,[3],4.45
same,PBM binding z-score,[4],3.94
same,PBM binding z-score,[5],0.812
same,PBM binding z-score,[6],4.58
same,PBM binding z-score,[7],4.49
same,PBM binding z-score,[8],6.32
same,PBM binding z-score,[9],4.94
same,PBM binding z-score,[10],6.92
TCTCGGAGGACACGAAGGTCCGAGCTTTCCAGAG,PBM binding z-score,[1],0.324
same,PBM binding z-score,[2],-0.29
same,PBM binding z-score,[3],-0.723
same,PBM binding z-score,[4],-0.734
same,PBM binding z-score,[5],-1.4
same,PBM binding z-score,[6],0.0732
same,PBM binding z-score,[7],-0.408
same,PBM binding z-score,[8],0.645
same,PBM binding z-score,[9],1.71
same,PBM binding z-score,[10],1.12
AATACAGGGTCATCGTAGGCCAGCGTACGCACAG,PBM binding z-score,[1],7.47
same,PBM binding z-score,[2],6.19
same,PBM binding z-score,[3],2.61
same,PBM binding z-score,[4],4.66
same,PBM binding z-score,[5],1.23
same,PBM binding z-score,[6],6.28
same,PBM binding z-score,[7],6.7
same,PBM binding z-score,[8],5.95
same,PBM binding z-score,[9],2.73
same,PBM binding z-score,[10],4.61
TCTAGCAGGCCGGAGGGTCACTCAAGAGGTACGG,PBM binding z-score,[1],0.786
same,PBM binding z-score,[2],0.705
same,PBM binding z-score,[3],-0.517
same,PBM binding z-score,[4],0.729
same,PBM binding z-score,[5],-1.11
same,PBM binding z-score,[6],1.69
same,PBM binding z-score,[7],0.508
same,PBM binding z-score,[8],1.34
same,PBM binding z-score,[9],1.19
same,PBM binding z-score,[10],1.2
CCTGCTTGGTCATGGTCAGCTAATCTACAGTATG,PBM binding z-score,[1],-0.315
same,PBM binding z-score,[2],-0.299
same,PBM binding z-score,[3],-0.539
same,PBM binding z-score,[4],-0.459
same,PBM binding z-score,[5],-0.639
same,PBM binding z-score,[6],-0.334
same,PBM binding z-score,[7],-0.171
same,PBM binding z-score,[8],-0.154
same,PBM binding z-score,[9],-0.537
same,PBM binding z-score,[10],-0.192
ATCTGTAGGTAAAAGTTCAGTGAATCCCGAGGAT,PBM binding z-score,[1],0.442
same,PBM binding z-score,[2],1.21
same,PBM binding z-score,[3],0.955
same,PBM binding z-score,[4],0.989
same,PBM binding z-score,[5],0.43
same,PBM binding z-score,[6],4
same,PBM binding z-score,[7],8.09
same,PBM binding z-score,[8],7.62
same,PBM binding z-score,[9],7.35
same,PBM binding z-score,[10],8.71
AGAACGGGGGCAATGAGTTGATAGCACGGGTGGC,PBM binding z-score,[1],2.35
same,PBM binding z-score,[2],2.45
same,PBM binding z-score,[3],0.461
same,PBM binding z-score,[4],4.18
same,PBM binding z-score,[5],6.07
same,PBM binding z-score,[6],3.66
same,PBM binding z-score,[7],2.98
same,PBM binding z-score,[8],4.15
same,PBM binding z-score,[9],2.33
same,PBM binding z-score,[10],3.26
TCTTGTAGATCAAAGGTTAACAAAGCCGAAGCCT,PBM binding z-score,[1],1.99
same,PBM binding z-score,[2],2.08
same,PBM binding z-score,[3],-0.0148
same,PBM binding z-score,[4],2.16
same,PBM binding z-score,[5],0.107
same,PBM binding z-score,[6],4.9
same,PBM binding z-score,[7],8.48
same,PBM binding z-score,[8],8.41
same,PBM binding z-score,[9],7.57
same,PBM binding z-score,[10],9.81
ATCTGTAGGTAACAAGTTCAGTGAAAGAGAGGAC,PBM binding z-score,[1],0.84
same,PBM binding z-score,[2],0.812
same,PBM binding z-score,[3],0.628
same,PBM binding z-score,[4],0.805
same,PBM binding z-score,[5],0.615
same,PBM binding z-score,[6],1.59
same,PBM binding z-score,[7],1.51
same,PBM binding z-score,[8],2.08
same,PBM binding z-score,[9],0.821
same,PBM binding z-score,[10],1.57
TCTCGGAGGACACGAAAGGTCAGAGGTCGACATC,PBM binding z-score,[1],3.84
same,PBM binding z-score,[2],4.45
same,PBM binding z-score,[3],3.58
same,PBM binding z-score,[4],4.14
same,PBM binding z-score,[5],0.107
same,PBM binding z-score,[6],4.5
same,PBM binding z-score,[7],3.27
same,PBM binding z-score,[8],4.29
same,PBM binding z-score,[9],3.24
same,PBM binding z-score,[10],3.74
CCGAATAGGTTATGGGGCATTCAGGCAACGGTGA,PBM binding z-score,[1],0.575
same,PBM binding z-score,[2],0.686
same,PBM binding z-score,[3],-0.0267
same,PBM binding z-score,[4],1.02
same,PBM binding z-score,[5],-0.297
same,PBM binding z-score,[6],2.16
same,PBM binding z-score,[7],1.97
same,PBM binding z-score,[8],3.14
same,PBM binding z-score,[9],0.896
same,PBM binding z-score,[10],2.04
TCTTGTAGATCAAACGTTAAGAAAGCCGAAGCCT,PBM binding z-score,[1],0.211
same,PBM binding z-score,[2],0.363
same,PBM binding z-score,[3],-0.0781
same,PBM binding z-score,[4],0.18
same,PBM binding z-score,[5],-0.0447
same,PBM binding z-score,[6],0.988
same,PBM binding z-score,[7],0.748
same,PBM binding z-score,[8],3.17
same,PBM binding z-score,[9],3.27
same,PBM binding z-score,[10],3.48
CGTCCAAGGTCAGAGAGGTCTGTGAATGCCGAGT,PBM binding z-score,[1],4.66
same,PBM binding z-score,[2],3.14
same,PBM binding z-score,[3],0.0313
same,PBM binding z-score,[4],2.1
same,PBM binding z-score,[5],-0.51
same,PBM binding z-score,[6],3.92
same,PBM binding z-score,[7],2.27
same,PBM binding z-score,[8],2.64
same,PBM binding z-score,[9],0.0649
same,PBM binding z-score,[10],1.45
CGAACTAGGTCAAGGACAGCGAATCTCCGCACGC,PBM binding z-score,[1],3.45
same,PBM binding z-score,[2],2.27
same,PBM binding z-score,[3],0.194
same,PBM binding z-score,[4],1.27
same,PBM binding z-score,[5],-0.45
same,PBM binding z-score,[6],4.72
same,PBM binding z-score,[7],7.46
same,PBM binding z-score,[8],6.26
same,PBM binding z-score,[9],3.42
same,PBM binding z-score,[10],5.68
CCTTACGGGTCACTGACAAGTTATAGCATTTGGA,PBM binding z-score,[1],5.46
same,PBM binding z-score,[2],3.31
same,PBM binding z-score,[3],0.0997
same,PBM binding z-score,[4],3.2
same,PBM binding z-score,[5],0.134
same,PBM binding z-score,[6],4.9
same,PBM binding z-score,[7],4.26
same,PBM binding z-score,[8],4.4
same,PBM binding z-score,[9],1.41
same,PBM binding z-score,[10],3.45
CCTTACGGGTCAGTCCAGGTTATAGCATCGGAGT,PBM binding z-score,[1],3.69
same,PBM binding z-score,[2],3.88
same,PBM binding z-score,[3],0.251
same,PBM binding z-score,[4],1.74
same,PBM binding z-score,[5],-0.12
same,PBM binding z-score,[6],2.85
same,PBM binding z-score,[7],1.11
same,PBM binding z-score,[8],1.64
same,PBM binding z-score,[9],0.319
same,PBM binding z-score,[10],0.821
ACAGACAGGTGAGTGAAGGTAAATCAGCTGGACG,PBM binding z-score,[1],0.263
same,PBM binding z-score,[2],-0.325
same,PBM binding z-score,[3],-0.654
same,PBM binding z-score,[4],-0.138
same,PBM binding z-score,[5],-0.427
same,PBM binding z-score,[6],-0.1
same,PBM binding z-score,[7],0.739
same,PBM binding z-score,[8],-0.481
same,PBM binding z-score,[9],-0.0948
same,PBM binding z-score,[10],-0.384
TCTATTAGTTGAAAGGCAACCGACGAGTCCGTTT,PBM binding z-score,[1],0.518
same,PBM binding z-score,[2],0.929
same,PBM binding z-score,[3],0.254
same,PBM binding z-score,[4],0.901
same,PBM binding z-score,[5],0.728
same,PBM binding z-score,[6],1.12
same,PBM binding z-score,[7],0.475
same,PBM binding z-score,[8],2.96
same,PBM binding z-score,[9],4.06
same,PBM binding z-score,[10],3.42
CCTATGAGTTGACCATAAGGGCAACCGAAGCTCG,PBM binding z-score,[1],0.925
same,PBM binding z-score,[2],0.669
same,PBM binding z-score,[3],-0.0503
same,PBM binding z-score,[4],0.247
same,PBM binding z-score,[5],0.184
same,PBM binding z-score,[6],0.685
same,PBM binding z-score,[7],0.512
same,PBM binding z-score,[8],0.342
same,PBM binding z-score,[9],-0.144
same,PBM binding z-score,[10],-0.218
ACTATTAGTTGACTTAGGTCAACCGATACGACGC,PBM binding z-score,[1],1.69
same,PBM binding z-score,[2],2.25
same,PBM binding z-score,[3],1.71
same,PBM binding z-score,[4],2.39
same,PBM binding z-score,[5],1.28
same,PBM binding z-score,[6],2.29
same,PBM binding z-score,[7],1.35
same,PBM binding z-score,[8],1.35
same,PBM binding z-score,[9],0.53
same,PBM binding z-score,[10],0.993
CGTCCAAGGTCATAGGAGGTAAGTGAAGACAGAT,PBM binding z-score,[1],7.22
same,PBM binding z-score,[2],5.32
same,PBM binding z-score,[3],0.86
same,PBM binding z-score,[4],3.76
same,PBM binding z-score,[5],0.57
same,PBM binding z-score,[6],5.49
same,PBM binding z-score,[7],4.65
same,PBM binding z-score,[8],4.94
same,PBM binding z-score,[9],1.76
same,PBM binding z-score,[10],3.49
